Source: PubChem
HCMV antiviral – human cytomegalovirus inhibition | activity change, negative = inhibition, % at 57.5 µM | HFF cells, HCMV-luciferase reporter, 72 h; hits give low values | hit rate 4.5% among 410,000 | AID 1259415; in the data active = activity change below about -60%; inconclusive = no clear call, values can overlap the other calls; inactive = above about -39%
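HFF cells seeded 16 h at 37C, treated with compounds, infected with luciferase-reporter HCMV at MOI 1 PFU/cell; luciferase read at 72 h post infection, normalized to buffer-only and Salinomycin controls.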
FMDV inh – blocks foot and mouth disease virus | FMDV antiviral cell-based qHTS | Potency, µM (doses to about 57.9 µM), hits mostly inhibitors | hit rate 1.2% among 410,000; calls by dose curve; tested in HEK293T cells; also: read-out not given here; nearly all actives have a fitted effect of over 45% in size
MARV entry inh – blocks Marburg virus binding to or entry into cells; Marburg virus pseudotyped entry inhibition, cell reporter; Potency, µM (highest dose often 37.8 µM), usual class: inhibitors; hit rate 1.8% among 300,000; calls by dose curve; tested in HEK293 cells
Lassa entry inh – Lassa virus entry inhibition. Lassa virus pseudotype entry inhibition, cell reporter. Potency, µM (series often up to 37.9 µM), usual class: inhibitors. hit rate 1.2% among 300,000; calls by dose curve; tested in HEK293 cells; also: nearly all actives have a fitted effect of over 50% in size
A number is an active result. In the library only some 6.2% were active in any assay of this set; here they are far more common.

`Cc1cc(C)c2cc(CN(Cc3ccco3)C(=O)NCc3ccccc3)c(=O)[nH]c2c1` gave HCMV antiviral inactive, FMDV inh inactive, MARV entry inh 2.8µM and Lassa entry inh inconclusive.
For CCOc1cc(C2c3c(n[nH]c3C)C(=O)N2c2ccc(C)cc2)ccc1O (configuration not stated) the results were HCMV antiviral -80.9, FMDV inh inactive, MARV entry inh inactive and Lassa entry inh inactive.
`CS(=O)(=O)N1CCN=C1SCc1ccc(Br)cc1` gave HCMV antiviral inconclusive and FMDV inh inactive.
`O=C(C1CCN(c2ncnc3c2nc2n3CCCCC2)CC1)N1CCN(c2ccccc2)CC1` gave HCMV antiviral inactive, FMDV inh inconclusive and Lassa entry inh inactive.
Screening Cc1ncc2c(c1CNC(=O)/C=C/c1cccs1)CCN(C(=O)c1cc(C(C)C)on1)C2 returned FMDV inh inactive.
`C#CCn1c(C2CC(=O)N(c3ccc(OCC)cc3)C2)nc2ccccc21` (configuration not stated) gave HCMV antiviral inactive, FMDV inh inactive, MARV entry inh inactive and Lassa entry inh inactive.
`CSc1ccc(Cl)c(C(=O)Nc2ccc(Cl)cn2)c1` gave HCMV antiviral inconclusive, FMDV inh inactive, MARV entry inh inconclusive and Lassa entry inh inactive.
For CN(C)/C=N/c1c(C#N)cnn1-c1ncnc2sc(-c3ccccc3)cc12 the results were HCMV antiviral inactive, FMDV inh inconclusive, MARV entry inh inconclusive and Lassa entry inh 11µM.
Screening Cc1cc(C)c(Cn2c(=O)n(CCC(=O)NCCc3ccccc3)c(=O)c3ccccc32)c(C)c1 returned HCMV antiviral inactive, FMDV inh inactive, MARV entry inh inactive and Lassa entry inh inactive.
O=C(c1ccc2c(c1)C(=O)N(CCCO)C2=O)c1ccc2c(c1)C(=O)N(CCCO)C2=O was read as HCMV antiviral inactive, FMDV inh inactive, MARV entry inh inactive and Lassa entry inh inactive.
Screening CC(=Nc1ccccc1)C1=C(O)C(Cc2ccc(O)cc2)NC1=O (configuration not stated) returned HCMV antiviral -69, FMDV inh inactive, MARV entry inh inactive and Lassa entry inh inconclusive.
Cc1ccccc1-c1nnnn1C1CCS(=O)(=O)C1 (configuration not stated) was read as HCMV antiviral -67 and FMDV inh inactive.
`O=C(NCc1ccc(Cl)cc1)c1cnc2sc(N3CCCC3)nn2c1=O` gave HCMV antiviral inactive, FMDV inh inactive and Lassa entry inh inactive.
Screening COc1ccc(CN2CCCC(n3cc(C(=O)NC4CCCC4)nn3)C2)c(O)c1 (configuration not stated) returned FMDV inh inactive.
For COc1ccccc1NC(=O)C1=C(C)Nc2nc(SCc3ccccc3)nn2C1c1ccccn1 (configuration not stated) the results were HCMV antiviral inactive, FMDV inh inactive, MARV entry inh inconclusive and Lassa entry inh inactive.
Screening Cc1nc2c(OCc3ccc(C#N)cc3)cccn2c1N(C)Cc1cccs1 returned HCMV antiviral inactive and FMDV inh 28.2µM.
Screening CCNC(=S)NS(=O)(=O)c1ccc(CC)cc1 returned HCMV antiviral -95, FMDV inh inactive, MARV entry inh inconclusive and Lassa entry inh inactive.
For COc1ccccc1NC(=O)c1ncn(-c2ccccc2)n1 the results were HCMV antiviral inactive, FMDV inh inactive, MARV entry inh inconclusive and Lassa entry inh inconclusive.
Screening Fc1ccc(NC(=S)NCCc2ccc(Cl)cc2)cc1 returned HCMV antiviral -69, FMDV inh inactive, MARV entry inh inconclusive and Lassa entry inh inactive.
`CC(C)c1ccc(NC(=O)c2ccc(F)c(S(=O)(=O)N3CCN(c4ccccc4F)CC3)c2)cc1` gave HCMV antiviral inactive, FMDV inh inactive and Lassa entry inh inactive.
Cc1nc(N2CCN(C(=O)c3ccco3)CC2)c2c3c(sc2n1)CCC3 was read as HCMV antiviral -65, FMDV inh inconclusive, MARV entry inh 10µM and Lassa entry inh inconclusive.
CCOC(=O)CSc1nc2sc(C)c(C)c2c(=O)[nH]1 was read as HCMV antiviral inactive, FMDV inh inactive, MARV entry inh inactive and Lassa entry inh inactive.
Screening CCC(=O)Nc1ccccc1C(=O)NC1CCCCC1 returned HCMV antiviral -110, FMDV inh inactive, MARV entry inh inactive and Lassa entry inh inactive.
Screening O=c1[nH]sc2ccccc12 returned HCMV antiviral -73.5, FMDV inh inactive, MARV entry inh inconclusive and Lassa entry inh inactive.
`FC(F)Sc1ccc(NC(=S)N2CCN(c3ccccn3)CC2)cc1` gave HCMV antiviral inactive, FMDV inh inactive and MARV entry inh inconclusive.
For CCN(CC)CCNC(=O)c1ccc(NCN2C(=O)NC(c3ccccc3)(c3ccccc3)C2=O)cc1 the results were HCMV antiviral inactive.
C[C@H]1[C@@H](NC(=O)Nc2ccc(Cl)cc2)CC[C@@]23CCCN2C(=O)CCC[C@@H]13 was read as HCMV antiviral inactive.
O=C(O)c1ccc(-c2cccc([N+](=O)[O-])c2)o1 was read as HCMV antiviral inactive and FMDV inh inactive.
`CCOCCc1nn2c(=O)cc(COC(=O)C3CCCCC3)nc2s1` gave HCMV antiviral inactive, FMDV inh inactive and Lassa entry inh inactive.
For COc1ccc(Cn2c(C(=O)O)c(CNCCc3cc(OC)ccc3OC)c3ccc(C)cc32)cc1 the results were HCMV antiviral -105, FMDV inh inactive and Lassa entry inh inconclusive.
CC(CCN1CCCc2nc(C)c(C)cc21)=NO[C@H](C)CN1CCCc2nc(C)c(C)cc21 was read as MARV entry inh inactive.
`Cc1cccc2cc(-c3ccccc3)c(-c3ccccc3)c[n+]12` gave HCMV antiviral -96.5, FMDV inh inconclusive, MARV entry inh inconclusive and Lassa entry inh 11.2µM.
O=C(CNC(=O)c1ccco1)N/N=C/c1cc(Br)ccc1O was read as HCMV antiviral inactive, FMDV inh inactive and MARV entry inh 2µM.
CCCCn1cnc2c(c(-c3ccccc3)c(-c3ccccc3)n2Cc2ccco2)c1=N was read as HCMV antiviral inactive, FMDV inh inactive, MARV entry inh inactive and Lassa entry inh inactive.
`O=C(c1cc(-c2ccc3c(c2)OCO3)on1)N1CCCCC1` gave HCMV antiviral inactive, FMDV inh inactive, MARV entry inh inconclusive and Lassa entry inh 2.8µM.
Screening O=C(Nc1ccc2nc(SCC(=O)N3CCc4ccccc43)sc2c1)c1ccc(Cl)cc1 returned HCMV antiviral -93, FMDV inh inactive, MARV entry inh inactive and Lassa entry inh inconclusive.
Screening C=C[C@@]1(C)CC(=O)[C@@]2(O)[C@@]3(C)[C@H](O)CCC(C)(C)[C@@H]3[C@H](O)[C@H](OC(C)=O)[C@]2(C)O1 returned MARV entry inh inactive.
